FMDV antiviral: foot and mouth disease virus antiviral activity. FMDV antiviral cell-based qHTS. 1.2% of 410,000 active. Potency, µM (series often up to 57.9 µM), inactives show at the top dose activity change, negative = inhibition, hits mostly inhibitors; calls by dose curve; tested in HEK293T cells; further: read-out not given here; potency means the concentration at half of the fitted maximal effect; nearly all actives have a fitted effect of over 45% in size
HCV inhibitor: HCV inhibition. Potency, µM (titrated, usually from 41.8 µM), for the others: at the top dose activity change, negative = inhibition, actives largely listed as inhibitors. 3.4% of 340,000 active. Huh7.5.1 HCVcc-Cre infection, luciferase reporter, 44 h; active means well fitted inhibition curve with a large enough effect; inconclusive means small, poorly fitted or top-dose-only effect, or another doubt; inactive means no such curve, though single readings can be large or run the other way; further: potency means the concentration at half of the fitted maximal effect
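Luciferase read-out (15 sec integration) after a 15 min room-temperature substrate step quantifies HCVcc-Cre infection. Cells, 1,000 per well, had compound added 4 h post-plating, then virus at ~0.5 moi, and were cultured 44 h.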
VACV mCherry inh: vaccinia inhibition (mCherry reporter); 0.63% of 310,000 active; Vaccinia virus mCherry reporter infection, fluorescence; Potency, µM (titrated, usually from 36.5 µM), without a hit: top-dose activity change, negative = inhibition, actives largely listed as inhibitors; AID 720579; calls by dose curve; tested in A549 cells; further: potency means the concentration at half of the fitted maximal effect; nearly all actives have a fitted effect of over 35% in size
HCMV antiviral: inhibitors of human cytomegalovirus; HFF cells, HCMV-luciferase reporter, 72 h; hits give low values; activity change, negative = inhibition, % at 57.5 µM; 4.5% of 410,000 active; in the data active means activity change below about -60%; inconclusive means no clear call, values can overlap the other calls; inactive means above about -39%
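After 16 h attachment at 37C, HFF cells received test compound and HCMV-luciferase (1 PFU/cell); reporter luminescence read 72 h later, data normalized against buffer-only and known inhibitor Salinomycin.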
VACV Venus inh: vaccinia inhibition (Venus reporter); Vaccinia virus Venus reporter expression, fluorescence; Potency, µM (top dose mostly 36.5 µM), for the others: top-dose activity change, negative = inhibition, hits mostly inhibitors; 0.46% of 330,000 active; calls by dose curve; tested in A549 cells; further: potency means the concentration at half of the fitted maximal effect; nearly all actives have a fitted effect of over 30% in size
Starred values were filed as active, the others as inactive; i = inactive; ? = inconclusive; · = not tested or not shown; [ ] = remark or other dose. Most compounds without a hit are left out; they make up all but 7.3% or so of the library. On the % scale 0 is the no-effect control and ±100 the full control effect.

SMILES	FMDV antiviral	HCV inhibitor	VACV mCherry inh	HCMV antiviral	VACV Venus inh
C=CCn1c(SCC#N)nc2ccc(Cl)cc2c1=O	·	·	17.3%	·	-18.1%
Cc1ccc(C(=O)Nc2cccc3[nH]c(C(F)(F)F)nc23)cc1	-23.0%	?	?	-95.8*	?
CCOc1c(Cl)cc(CNCc2ccccn2)cc1OC	-0.6%	13.0%	-24.5%	0.0	-8.8%
CN1C(=O)C(C(Nc2ccccc2)c2ccc(Br)cc2)c2ccccc21 (centres undefined)	·	·	·	48.8	·
COc1cc(C(=O)NC(=S)NNC(=O)c2ccc3c(c2)OCO3)cc(OC)c1OC	2.9%	?	-18.4%[7.34 µM]	27.3	-11.3%[7.34 µM]
CCN(CC)c1nc(-c2ccccc2)nc2ccccc12	?	11.2µM*	-7.1%	-62.7*	-16.5%
O[C@@H]1CN(CC2CCCCC2)[C@@H](c2ccccc2)C[C@H]1n1cc(-c2ccc(F)cc2)nn1	46.2%	·	?	-5.4	?
COc1ccccc1CNC(=O)C(NS(=O)(=O)c1ccc2c(c1)CCN2C(C)=O)C(C)C (centres undefined)	0.9%	·	0.8%	5.5	-9.1%
CCCN(C)CCCOc1cc2nc(N3CCCN(C)CC3)nc(NC3CCN(C)CC3)c2cc1OC	·	·	?	·	12.6µM*
CCCCc1c(CCC)c(=N)c2ccccc2n1C	?	?	-24.8%	-98.1*	-17.5%
CCn1c(=O)c2cc(C(=O)NCCOC)sc2c2ccccc21	-10.7%	10µM*	-3.1%	113.3	-17.8%
Cc1cc2c(cc1C)NC(c1nc3ccccc3[nH]1)C1=C(CC(C)(C)CC1=O)N2 (centres undefined)	-13.2%	10.8%	-11.0%	-104.6*	-17.0%
CCOC(=O)c1cc(-c2ccccc2)n(CCC(=O)Nc2nc3c(C)cccc3s2)c1C	-20.3%	·	-24.9%	0.0	-18.5%
COc1ccccc1Oc1ncnc2sccc12	-5.7%	-3.9%	-7.3%	58.6	-1.7%
[O-][n+]1cccc2c(Br)cc(Br)c(O)c21	-19.1%	-1.8%	i	-84.4*	-9.3%
CC(C)c1c(C(=O)N2CCCCC2c2cccnc2)cnn1-c1nccc(-c2cccs2)n1 (centres undefined)	-18.0%	·	?	·	-19.6%
Cc1ccc(-c2nc(SCCOc3ccccc3C)n3[nH]c(=O)cc3n2)cc1	-11.8%	·	i	9.2	-8.1%
COc1ccccc1C1CN(CCNC(=O)c2cnsn2)Cc2ccccc2O1 (centres undefined)	9.3%	·	-20.7%	·	-5.4%
COC(=O)C[C@H]1c2cc(F)ccc2S(=O)(=O)N1C1CC1	·	·	-9.8%	·	-7.4%
Cc1ccc2c(c1)N(CC(=O)NCC1CCCO1)C(=O)C(C(C)C)O2 (centres undefined)	24.6%	12.1%	-0.6%	-13.7	-4.5%
COC(=O)c1ccc(NC(=O)C2C3C=CC(C3)C2C(=O)O)cc1 (centres undefined)	-1.6%	9.6%	·	-98.2*	·
Cc1nc(-c2c(-c3ccc(O)cc3O)noc2C(F)(F)F)cs1	35.5µM*	?	·	-67.0*	?
O=C(Nc1ccc(-c2csc(Nc3ccc(Cl)cc3)n2)cc1)c1ccccc1	-9.6%	?	i	-33.7	0.8%
C=C[C@]1(C)C=C2CCC3[C@](C)(CCC[C@@]3(C)C(=O)O)C2CC1 (some centres undefined)	-17.7%	2.24µM*	-1.1%	·	-7.5%
O=c1ccn(C2OC(COP(=O)(O)OP(=O)(O)OP(=O)(O)O)C(O)C2O)c(=O)[nH]1 (centres undefined)	2.7%	·	i	·	0.0%
SMILES	FMDV antiviral	HCV inhibitor	VACV mCherry inh	HCMV antiviral	VACV Venus inh
Cc1nc(N2CCN(C(=O)COc3ccccc3)CC2)c2c(C)c(C)sc2n1	?	12.6µM*	?	-22.8	?
Cc1cc2nc(-c3ccc(Cl)cc3)c(CC3CCCCC3)n2c(C)c1Br	-5.5%	·	33.8%	15.6	3.8%
NS(=O)(=O)c1ccc(NCc2cc(Cl)ccc2OCc2ccccc2F)cc1	?	?	·	-61.0*	·
Cc1ccc(C(=O)Oc2csc(=S)n2C(=O)c2ccc(C)cc2)cc1	·	10.7%	-6.8%	-61.6*	-2.6%
COc1cc2c(cc1OC)-c1cc3cc(OC)c(OC)cc3c(=O)n1CC2	-16.4%	·	·	·	·
CCCC(C)C(=O)Nc1ncc(S(=O)(=O)c2ccc([N+](=O)[O-])cc2)s1 (centres undefined)	?	?	2.51µM*	-21.2	?
CNc1c(NC(=O)C2CCC(C)CC2)c(=O)oc2ccccc12 (centres undefined)	0.0%	-3.8%	-20.8%	-24.1	-9.5%
CCN(CC)S(=O)(=O)c1cccc(C(=O)N/N=C/c2ccc(O)c(O)c2O)c1	?	6.6%	i	34.4	-7.5%
CCOc1cccc2sc(N(CCCN(C)C)C(=O)c3ccc(S(=O)(=O)N4CCc5ccccc5C4)cc3)nc12	0.0%	-20.7%	·	-68.2*	·

Compound activity deposited in PubChem by National Center for Advancing Translational Sciences (NCATS).
